Holding throughout (details): 25 µM; exposure: 24-48 hpf
Test [1] concerns Danio rerio Tg(wt1b:EGFP) embryo, pronephros. The experiment in a line: glomerular separation, fold change vs DMSO control; higher = glomeruli further apart (abnormal). An outline of the steps:
(§1)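 Using a Fiji macro, distances and angles were calculated from 16 reference points set by hand on maximum projections of pronephroi imaged dorsally (470 nm, 10 z-slices) in agarose-filled 96-well plates. The dechorionated Tg(wt1b:EGFP) zebrafish embryos had received 25 μM compound in 0.5% DMSO in HEPES-buffered E3 with 0.003% PTU from 24 to 48 hpf at 28.5°C. Values more than 2 SD from a feature's mean were excluded. Each feature appears as a fold change over the mean of DMSO-treated embryos from the same day.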

The test system is the same in test [2]. Nature of the test: glomerular width (mean of left and right), fold change vs DMSO control; higher = wider glomerulus. An outline of the steps: as §1
The test system is the same in test [3]. The experiment in a line: fraction of imaged embryos annotated as normal kidney; higher = less nephrotoxic; extreme values may be limits of the assay. An outline of the steps:
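The read-out is the proportion of embryos in each treatment manually annotated as normal-kidney. Exposure ran from 24 to 48 hpf at 28.5°C in 12-well plates, using dechorionated Tg(wt1b:EGFP) zebrafish embryos in 5 mM HEPES-buffered E3 with 0.003% PTU, 0.5% DMSO and 25 μM compound. For imaging, larvae were anaesthetised with tricaine, positioned dorsally in agarose-filled 96-well plates and captured by widefield fluorescence (470 nm, 10 z-slices), with scoring done on maximum projections.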

Test [4] has the same test system. The experiment in a line: pronephric angle neck segment to proximal convoluted tubule (mean of left and right), fold change vs DMSO control; higher = larger pronephric angle. An outline of the steps:
as §1

Counter-ions that a name gives are not always drawn. ± gives the standard deviation or the standard deviation of the averaged measurements.

Consider `COc1ccc(-c2cc(=S)ss2)cc1` [Anethole-trithione], for which, in test [1], the glomerular separation came out at 1.04 ± 0.42. Besides, in test [2], the glomerular width came to 0.886 ± 0.027. In addition, the “fraction of imaged embryos annotated as normal kidney” value (from here on “fraction of imaged embryos annotated”) in test [3] was 0.909. Moreover, the “pronephric angle neck segment” value in test [4] was found to be 1.04 ± 0.066.
The compound `Cc1cc(N)c2ccccc2[n+]1CCCCCCCCCC[n+]1c(C)cc(N)c2ccccc21` [Dequalinium dichloride] returned a glomerular separation in test [1] of 1 ± 0.33. The glomerular width in test [2] worked out at 1.02 ± 0.021. Further, the “fraction of imaged embryos annotated” value in test [3] amounted to 0.75. For the same compound, in test [4], the “pronephric angle neck segment” value was 0.9864 ± 0.0034.
The corresponding values for `C[C@@H](O)[C@H]1C(=O)N2C(C(=O)O)=C(S[C@@H]3CN[C@H](C(=O)N(C)C)C3)[C@H](C)[C@H]12` [Meropenem] are 1.03 ± 0.35, 0.957 ± 0.021, 0.75 and 1.0113 ± 1.4e-05.
As for `Oc1ncnc2[nH]ncc12` [Allopurinol], in test [1], the glomerular separation was determined as 0.837 ± 0.22. Also, in test [2], the glomerular width was found to be 0.984 ± 0.018. For the same compound, in test [3], the “fraction of imaged embryos annotated” value was 0.75. In test [4], the “pronephric angle neck segment” value stood at 0.9723 ± 0.0072.
With `CN(C)CCC(c1ccc(Cl)cc1)c1ccccn1` (stereo unspecified) [Chlorpheniramine maleate], the glomerular separation in test [1] came to 1.56 ± 0.77. In test [2], the glomerular width amounted to 1.04 ± 0.042. Also, the “fraction of imaged embryos annotated” value in test [3] came out at 0.667. The “pronephric angle neck segment” value in test [4] came out at 0.969 ± 0.0027.
The compound `COc1ccc(C[C@@H]2c3cc(OC)c(OC)cc3CC[N@+]2(C)CCC(=O)OCCCCCOC(=O)CC[N@@+]2(C)CCc3cc(OC)c(OC)cc3[C@H]2Cc2ccc(OC)c(OC)c2)cc1OC` [Cisatracurium besylate] gave a glomerular separation in test [1] of 0.571 ± 0.3. In test [2], this compound had a glomerular width of 1.21 ± 0.0036. Further, the “fraction of imaged embryos annotated” value in test [3] worked out at 0.833. In addition, in test [4], the “pronephric angle neck segment” value was determined as 0.984 ± 0.035.
`O=C(N[C@H](CO)[C@H](O)c1ccc([N+](=O)[O-])cc1)C(Cl)Cl` [Chloramphenicol] registered a glomerular separation in test [1] of 1.33 ± 0.57. The glomerular width in test [2] is 0.954 ± 0.035. Further, the “fraction of imaged embryos annotated” value in test [3] amounted to 1. In addition, in test [4], the “pronephric angle neck segment” value was 0.935 ± 0.052.
In turn, `O=C(c1ccccc1)c1ccc2n1CCC2C(=O)O` (stereo unspecified) [Ketorolac tromethamine] came in with a glomerular separation in test [1] of 1 ± 0.43. Also, the glomerular width in test [2] worked out at 1.15 ± 0.013. Also, the “fraction of imaged embryos annotated” value in test [3] worked out at 0.667. For the same compound, in test [4], the “pronephric angle neck segment” value is 1.04 ± 0.025.
As to `CC[C@@H]1C(=O)OC[C@@H]1Cc1cncn1C` [Pilocarpine nitrate], in test [1], the glomerular separation amounted to 1.19 ± 0.19. Also, in test [2], the glomerular width was found to be 1.04 ± 0.051. For the same compound, the “fraction of imaged embryos annotated” value in test [3] came out at 0.667. Besides, the “pronephric angle neck segment” value in test [4] amounted to 1.02 ± 0.021.
